Reference: PubChem BioAssay (NCATS)
A number with no mark means an inactive call. Calls come from the whole dose curve; as a rule, active = well fitted curve in the direction sought with a large enough effect; inconclusive = small, poorly fitted or top-dose-only effect, or another doubt; inactive = no such curve, though single readings can be large; an effect the other way counts as inactive or inconclusive. Inconclusive results are not listed.

biological target: Phosphoglycerate kinase, glycosomal (Trypanosoma brucei brucei) (UniProt P07378); experiment: qHTS Validation Assay to Find Inhibitors of Phosphoglycerate Kinase (AID 504547); conditions: enzymatic PGK inhibition, coupled luminescence read-out; series mostly up to 57.5 µM; activity, negative = inhibition: at the top concentration;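 note: control wells lack PGK and mark full inhibition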
Sequence (P07378 whole entry, looked up): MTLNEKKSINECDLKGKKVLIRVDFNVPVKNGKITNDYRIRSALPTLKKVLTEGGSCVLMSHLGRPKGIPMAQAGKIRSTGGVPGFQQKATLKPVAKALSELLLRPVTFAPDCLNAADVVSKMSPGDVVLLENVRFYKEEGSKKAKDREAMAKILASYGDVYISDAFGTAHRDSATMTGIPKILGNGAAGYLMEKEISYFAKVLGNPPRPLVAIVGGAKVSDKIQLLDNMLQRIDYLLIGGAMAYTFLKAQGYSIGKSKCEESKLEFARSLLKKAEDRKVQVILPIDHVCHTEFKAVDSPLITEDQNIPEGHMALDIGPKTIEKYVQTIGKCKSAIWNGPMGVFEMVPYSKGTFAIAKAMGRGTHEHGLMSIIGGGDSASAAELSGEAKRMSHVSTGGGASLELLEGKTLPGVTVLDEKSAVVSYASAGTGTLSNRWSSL
How it was run: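 Luminescence end-point (Kinase-Glo Plus, 10 min) after a 60 min room-temperature coupled reaction. GAPDH at 100nM final supplies 1,3-BPG to PGK. Buffer: 100mM TEA pH 7.6, 5mM MgCl2, 0.01% Tween-20. Wells lacking PGK served as controls.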

| SMILES | activity, negative = inhibition |
| --- | --- |
| COc1cc2c(cc1OC)-c1cc(=Nc3c(C)cc(C)cc3C)n(C)c(=O)n1CC2 | 5.9% |
| COCCc1ccc(OCC(O)CNC(C)C)cc1 (stereo not drawn) | 1.9% |
| NC(=O)N1c2ccccc2C=Cc2ccccc21 | 2.19% |
| CCCCCN(CCCCC)C(=O)C(CCC(=O)O)NC(=O)c1ccc(Cl)c(Cl)c1 (stereo not drawn) | -0.766% |
| NC(N)=NC(=O)Cc1c(Cl)cccc1Cl | 10.4% |
| CN(C)CC[C@@H](c1ccc(Br)cc1)c1ccccn1 | 6.62% |
| CNCCC(Oc1ccccc1OC)c1ccccc1 (stereo not drawn) | -0.123% |
| C[N+](C)(C)CCOC(=O)CCC(=O)OCC[N+](C)(C)C | 6.96% |
| NC(N)=N/N=C/c1c(Cl)cccc1Cl | 4.55% |
| O=C1NCN(c2ccccc2)C12CCN(CCCC(c1ccc(F)cc1)c1ccc(F)cc1)CC2 | 13.8% |
| C[N+](C)(C)CCCCCCCCCC[N+](C)(C)C | -1.59% |
| COc1ccc(CN(CCN(C)C)c2ccccn2)cc1 | 20.6% |
| CC[N+](C)(C)c1cccc(O)c1 | -0.346% |
| c1cnc(N2CCN(Cc3ccc4c(c3)OCO4)CC2)nc1 | -0.551% |
| CC1=C(C)C(=O)C(CCCCC#CCCCC#CCO)=C(C)C1=O | 8.3e-06% |
| CCN1CCc2nc(N)oc2CC1 | 2.28% |
| O=C(O)CN(CCN(CC(=O)O)CC(=O)O)CCN(CC(=O)O)CC(=O)O | 0.315% |

| SMILES | activity, negative = inhibition |
| --- | --- |
| CC(C)COCC(CN(Cc1ccccc1)c1ccccc1)N1CCCC1 (stereo not drawn) | 4.54% |
| CCCCNc1c(C(=O)OCC)c(C)nc2c1cnn2CC | 2.17% |
| CC(C)NNC(=O)c1ccncc1 | 15.5% |
| CC1=NS(=O)(=O)c2cc(Cl)ccc2N1 | -5.36% |
| Cc1nc2c([nH]1)c(=O)n(C)c(=O)n2Cc1ccco1 | 4.56% |
| COC(=O)[C@@H](N)Cc1ccc(O)c(O)c1 | 5.07% |
| C[C@]12C=CC(=O)C=C1CC[C@H]1[C@@H]3C[C@@H](O)[C@](O)(C(=O)CO)[C@@]3(C)C[C@H](O)[C@@]12F | 7.25% |
| Nc1c2c(nc3ccccc13)CCCC2O (stereo not drawn) | 4.01% |
| CN(C(=O)CCCOc1ccc2[nH]c(=O)ccc2c1)C1CCCCC1 | 11.6% |
| CCOC(=O)C1=C(C)NC(C)=C(C(=O)OC)C1c1cccc(Cl)c1Cl (stereo not drawn) | 5.36% |
| CC(=O)Nc1nnc(S(N)(=O)=O)s1 | 6.12% |
| c1ccc2c(c1)CCCC2C1=NCCN1 (stereo not drawn) | 18.1% |
| CC(=O)OC(C)C[N+](C)(C)C (stereo not drawn) | 4.59% |
| Cc1ccc(=O)n(-c2ccccc2)c1 | 8.91% |
| OC(CCN1CCCCC1)(c1ccccc1)C1CCCCC1 (stereo not drawn) | 0.737% |
| Cc1nc2sccn2c(=O)c1CCN1CCC(=C(c2ccc(F)cc2)c2ccc(F)cc2)CC1 | 9.04% |
| CCN(CC)CCNC(=O)c1cc(S(C)(=O)=O)ccc1OC | 0.592% |

biological target: phosphoglycerate mutase (Leishmania major) (UniProt Q4Q090); experiment: qHTS Validation Assay to Find Inhibitors of Phosphoglycerate Mutase (AID 504548); conditions: biochemical enzyme activity; series mostly up to 57.5 µM; activity change, negative = inhibition: at the top concentration;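 note: end-point luminescence from Kinase-GloPlus after the PGAM reaction; % is set by controls: 0 for no effect and ±100 for the full control effect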
Sequence (Q4Q090 1-553): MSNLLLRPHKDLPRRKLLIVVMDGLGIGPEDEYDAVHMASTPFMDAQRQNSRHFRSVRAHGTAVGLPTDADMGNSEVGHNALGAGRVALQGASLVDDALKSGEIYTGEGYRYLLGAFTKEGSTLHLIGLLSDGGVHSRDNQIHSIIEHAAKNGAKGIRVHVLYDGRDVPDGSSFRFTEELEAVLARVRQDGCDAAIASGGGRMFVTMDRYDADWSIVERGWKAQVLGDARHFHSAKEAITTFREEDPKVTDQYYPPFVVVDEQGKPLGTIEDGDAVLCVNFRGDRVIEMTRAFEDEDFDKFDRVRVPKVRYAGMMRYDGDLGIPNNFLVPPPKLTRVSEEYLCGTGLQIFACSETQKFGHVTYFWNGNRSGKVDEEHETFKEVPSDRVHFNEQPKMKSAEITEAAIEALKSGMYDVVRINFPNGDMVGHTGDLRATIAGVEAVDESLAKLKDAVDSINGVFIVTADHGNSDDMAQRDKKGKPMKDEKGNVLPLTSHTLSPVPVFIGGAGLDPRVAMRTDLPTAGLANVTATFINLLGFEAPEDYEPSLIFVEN
How it was run: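 Inhibition of L. major PGAM was assessed by Kinase-GloPlus luminescence following a 45-minute room-temperature reaction with enzyme at 1.25nM final.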

| SMILES | activity change, negative = inhibition |
| --- | --- |
| COc1cc2c(cc1OC)-c1cc(=Nc3c(C)cc(C)cc3C)n(C)c(=O)n1CC2 | -4.14% |
| COCCc1ccc(OCC(O)CNC(C)C)cc1 (stereo not drawn) | -2.91% |
| NC(=O)N1c2ccccc2C=Cc2ccccc21 | 0.0901% |
| CCCCCN(CCCCC)C(=O)C(CCC(=O)O)NC(=O)c1ccc(Cl)c(Cl)c1 (stereo not drawn) | 1.22% |
| NC(N)=NC(=O)Cc1c(Cl)cccc1Cl | -2.81% |
| CN(C)CC[C@@H](c1ccc(Br)cc1)c1ccccn1 | 9.29% |
| CNCCC(Oc1ccccc1OC)c1ccccc1 (stereo not drawn) | -1.87% |
| C[N+](C)(C)CCOC(=O)CCC(=O)OCC[N+](C)(C)C | 5.12% |
| NC(N)=N/N=C/c1c(Cl)cccc1Cl | -0.567% |
| O=C1NCN(c2ccccc2)C12CCN(CCCC(c1ccc(F)cc1)c1ccc(F)cc1)CC2 | 13.8% |
| C[N+](C)(C)CCCCCCCCCC[N+](C)(C)C | 18.9% |
| COc1ccc(CN(CCN(C)C)c2ccccn2)cc1 | 2.08% |
| CC[N+](C)(C)c1cccc(O)c1 | -1.03% |
| c1cnc(N2CCN(Cc3ccc4c(c3)OCO4)CC2)nc1 | 9.09% |
| CC1=C(C)C(=O)C(CCCCC#CCCCC#CCO)=C(C)C1=O | -1.89% |
| CCN1CCc2nc(N)oc2CC1 | 12.1% |
| O=C(O)CN(CCN(CC(=O)O)CC(=O)O)CCN(CC(=O)O)CC(=O)O | 0.788% |

| SMILES | activity change, negative = inhibition |
| --- | --- |
| CC(C)COCC(CN(Cc1ccccc1)c1ccccc1)N1CCCC1 (stereo not drawn) | 11.7% |
| CCCCNc1c(C(=O)OCC)c(C)nc2c1cnn2CC | -2.58% |
| CC(C)NNC(=O)c1ccncc1 | 1.74% |
| CC1=NS(=O)(=O)c2cc(Cl)ccc2N1 | 1.13% |
| Cc1nc2c([nH]1)c(=O)n(C)c(=O)n2Cc1ccco1 | -7.55% |
| COC(=O)[C@@H](N)Cc1ccc(O)c(O)c1 | -4.27% |
| C[C@]12C=CC(=O)C=C1CC[C@H]1[C@@H]3C[C@@H](O)[C@](O)(C(=O)CO)[C@@]3(C)C[C@H](O)[C@@]12F | 12.4% |
| Nc1c2c(nc3ccccc13)CCCC2O (stereo not drawn) | 15.1% |
| CN(C(=O)CCCOc1ccc2[nH]c(=O)ccc2c1)C1CCCCC1 | -2.78% |
| CCOC(=O)C1=C(C)NC(C)=C(C(=O)OC)C1c1cccc(Cl)c1Cl (stereo not drawn) | 0.0904% |
| CC(=O)Nc1nnc(S(N)(=O)=O)s1 | -1.99% |
| c1ccc2c(c1)CCCC2C1=NCCN1 (stereo not drawn) | 0.918% |
| CC(=O)OC(C)C[N+](C)(C)C (stereo not drawn) | -4.17% |
| Cc1ccc(=O)n(-c2ccccc2)c1 | -2.93% |
| OC(CCN1CCCCC1)(c1ccccc1)C1CCCCC1 (stereo not drawn) | 9.32% |
| Cc1nc2sccn2c(=O)c1CCN1CCC(=C(c2ccc(F)cc2)c2ccc(F)cc2)CC1 | -1.82% |
| CCN(CC)CCNC(=O)c1cc(S(C)(=O)=O)ccc1OC | -1.79% |
